Reference: the supplement of paper PMC3334620
Over roughly 33,000 sequences, “E-score (-0.5 to 0.5)” has its median near -0.032; the highest 2% begin near 0.36. The list comes from a sample in which the highest values are over-represented; it also holds similar and randomly drawn sequences.

target: T1, Sko1 (UniProt Q02100); experiment: PBM E-score (8-mer binding enrichment) (E-score (-0.5 to 0.5)); higher = stronger / more preferred TF binding; conditions: protein concentration: 200 nM; construct: GST-full length
T1 sequence: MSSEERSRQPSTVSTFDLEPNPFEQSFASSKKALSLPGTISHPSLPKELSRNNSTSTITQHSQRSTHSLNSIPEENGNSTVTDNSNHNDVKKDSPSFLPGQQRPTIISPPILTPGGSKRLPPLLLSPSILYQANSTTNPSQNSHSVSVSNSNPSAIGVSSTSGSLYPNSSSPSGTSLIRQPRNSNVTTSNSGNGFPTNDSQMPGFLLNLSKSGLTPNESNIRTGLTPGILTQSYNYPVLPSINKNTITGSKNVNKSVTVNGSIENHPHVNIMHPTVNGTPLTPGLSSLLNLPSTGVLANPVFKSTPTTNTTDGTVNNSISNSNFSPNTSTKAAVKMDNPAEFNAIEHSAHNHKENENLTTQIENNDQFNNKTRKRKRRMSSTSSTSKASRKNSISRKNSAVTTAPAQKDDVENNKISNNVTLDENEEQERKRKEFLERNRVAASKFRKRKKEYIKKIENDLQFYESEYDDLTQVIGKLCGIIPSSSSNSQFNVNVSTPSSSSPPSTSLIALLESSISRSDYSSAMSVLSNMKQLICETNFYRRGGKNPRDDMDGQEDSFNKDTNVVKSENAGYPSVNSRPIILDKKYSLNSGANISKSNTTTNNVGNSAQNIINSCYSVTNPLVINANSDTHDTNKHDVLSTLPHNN
Procedure, shortened: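 E-scores (a modified Wilcoxon-Mann-Whitney statistic) were assigned by the Universal PBM Analysis Suite to every ungapped eight-base word pooled with its reverse complement. The input came from universal all-10-mer Agilent arrays made double-stranded by primer extension and probed with GST-tagged yeast transcription factors at about 100-200 nM. Fluorescent anti-GST detected bound protein, and masliner normalised the scans.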

Row | Sequence | PBM E-score
1 | CACGTTGA | 0.25
2 | ACGTAGCA | 0.412
3 | CGACATCA | 0.355
4 | ACTTGTGG | -0.0685
5 | ATGCGTCC | -0.124
6 | CGTATATA | 0.418
7 | TCGTCACA | 0.379
8 | GAGGTTCC | -0.182
9 | CCGTATAG | -0.115
10 | GATACGTA | 0.48
11 | ATCATTAA | 0.239
12 | GACGTACC | 0.433
13 | GCGACGTA | 0.413
14 | ACGTCTTC | 0.389
15 | AAATGATT | 0.263
16 | GCAAGGCA | 0.0267
17 | TGACAGAA | 0.141
18 | CACGTTAA | 0.244
19 | ATAGGTCG | -0.195
20 | TGGCCCAA | -0.0707
21 | ACGCCAAA | 0.0451
22 | CTGGTACA | -0.00751
23 | CAGACGTA | 0.387
24 | GCGACGAA | 0.0338
25 | CCTATTTC | 0.0978
26 | AATTACGA | 0.411

Row | Sequence | PBM E-score
27 | ACCACGAC | 0.128
28 | AGTCAGAG | -0.142
29 | AGTGACAC | 0.191
30 | ACGTGTAC | 0.409
31 | CACGTCAG | 0.462
32 | GCCTTCCA | -0.222
33 | AAGTTTTA | 0.142
34 | CAGAAGAA | 0.0487
35 | ATTCGACA | -0.09
36 | AATTCAAA | 0.193
37 | AATCAAAC | 0.229
38 | AGCTAGTG | -0.00092
39 | CCGCTGTC | -0.153
40 | CGCTAAGA | 0.0374
41 | TCAAGTGA | 0.087
42 | AGACATAA | 0.0234
43 | AGCGTCAT | 0.445
44 | ACGTTATG | 0.419
45 | AGATTACC | 0.108
46 | CATACGCA | 0.392
47 | AGGCCGCC | -0.182
48 | CCTACGTA | 0.477
49 | AGGATGTG | -0.206
50 | CCCGTAAC | -0.105
51 | ATGCGTAC | 0.291
52 | AACCCGTG | -0.216

Row | Sequence | PBM E-score
53 | AACCTACC | -0.193
54 | AACGAAAT | 0.261
55 | ATTGCGTG | 0.419
56 | CATCATAG | 0.361
57 | GCATCAGA | 0.113
58 | AATACGGA | 0.138
59 | ATCATATA | 0.244
60 | AGTCACAC | -0.0301
61 | ACGTGCAC | 0.355
62 | CACTGACA | 0.0149
63 | AACGTCCC | -0.0499
64 | ATAACGAA | 0.268
65 | CCAATGGA | -0.215
66 | AGCGTACA | 0.0563
67 | ACGTGACC | 0.292
68 | GTGTCGTA | 0.312
69 | AACCAGAA | 0.0649
70 | CATTACAC | 0.198
71 | ACCTAGCG | -0.0355
72 | ACGTAGCG | 0.42
73 | ATCGAAGG | 0.0197
74 | GCGTACGA | 0.238
75 | CGTCATCC | 0.475
76 | CGTCAGTC | 0.375
77 | AGTGAGGC | 0.0161
78 | CCTACGCG | 0.117

Row | Sequence | PBM E-score
79 | CGTATGAA | 0.361
80 | GGTCGTTA | -0.0165
81 | CCTCGGCG | -0.0614
82 | ACAATAGC | -0.0393
83 | GCCTGTCA | -0.157
84 | GATCCACA | -0.0832
85 | CCAACGTC | 0.236
86 | CTACGAAA | 0.214
87 | ACGTTAGA | 0.265
88 | GAGGTAAC | 0.0793
89 | AATACGCA | 0.407
90 | CAAGTACG | 0.135
91 | AACACGTG | 0.395
92 | CGGACGCA | -0.121
93 | CCGGTCAA | -0.12
94 | GCACGTCC | 0.0489
95 | ACACTAAT | 0.119
96 | GGTGACCA | -0.137
97 | CGTAATCA | 0.452
98 | AACTTAGC | 0.0908
99 | AAGCTCGG | -0.169
100 | CTCGTAAA | 0.139
101 | AATACTTA | 0.178
102 | ACCCGTCG | -0.238
103 | TACACTAA | -0.0348
104 | ATGGACAC | 0.0118

Row | Sequence | PBM E-score
105 | AGAAACTG | 0.0191
106 | GTCAACCA | 0.0809
107 | CACATACG | 0.276
108 | GCAACCGA | -0.129
109 | ATAATACC | 0.138
110 | GGACTCGA | -0.342
111 | GTACATTA | 0.295
112 | GTCTGATA | -0.114
113 | CCGTAAAA | 0.053
114 | ATTCAAGC | 0.106
115 | GTATGTCA | 0.398
116 | CTGTGCTC | 0.0303
117 | ACTCACGC | 0.14
118 | GCTATACC | -0.171
119 | TTGTGAAA | 0.119
120 | ACCTCCGG | -0.282
121 | AATGACGG | 0.388
122 | CACTTACC | 0.109
123 | GCGCAACC | -0.162
124 | ACATCATC | 0.43
125 | AGACGTAC | 0.395
126 | GCCTCAGA | -0.148
127 | CTTACATC | 0.202
128 | GTCACGTA | 0.421
129 | CAACGTCC | -0.0395
130 | ACTTTACA | 0.158

Row | Sequence | PBM E-score
131 | AGAAGCTG | -0.0693
132 | GATCATAC | 0.14
133 | GATCCTCC | -0.264
134 | ACTTAAGC | 0.032
135 | CCCCAACC | -0.062
136 | CTTGATGC | -0.116
137 | AGGCAAGC | -0.126
138 | AAGAAGGT | -0.0729
139 | ACATCACA | 0.313
140 | CCGTCACC | 0.101
141 | CCACCAAG | -0.374
142 | AAGTCCAA | 0.0276
143 | AGGTGATG | 0.087
144 | ATGTGAGC | -0.00412
145 | ACAACGAA | 0.0922
146 | GGCAGCAC | -0.103
147 | ACCTTTCC | -0.271
148 | CGTCAAAA | 0.36
149 | CCGTAGGC | -0.293
150 | AGACGTCT | 0.271
151 | AAATTACC | 0.0333
152 | AACGTATC | 0.353
153 | CATGGTAG | -0.193
154 | TATGACAA | 0.21
155 | ACGCAACA | 0.388
156 | AATTACCA | 0.151

Row | Sequence | PBM E-score
157 | CCGTGGTA | -0.172
158 | AGTCGTTA | 0.0683
159 | ACGATTTA | 0.328
160 | AGTCACAG | -0.0124
161 | ATGTATGG | 0.0987
162 | AATGCTTA | -0.1
163 | ATACGAAG | 0.223
164 | CGCTATGC | 0.147
165 | CCGTAGAC | -0.135
166 | ACGTATAC | 0.463
167 | ATACGCAA | 0.447
168 | CGTCACGC | 0.433
169 | GCACGTCA | 0.477
170 | AAACACGA | 0.163
171 | ATGACGCA | 0.492
172 | CTGGTCTC | -0.342
173 | CTCGGATC | -0.0845
174 | CATCTTAC | 0.228
175 | ACGGCTCG | -0.0111
176 | CGTGTGGC | 0.152
177 | AGTACGAG | 0.00509
178 | CGTACGGC | 0.251
